What was measured:
[1] = molecular target: Tumor necrosis factor receptor superfamily member 10B (Homo sapiens) (UniProt O14763); assay: viability loss of caspase-8 NB7 cells with TRAIL – with/without TRAIL, luminescence panel, confirmation (AID 651596); details: NB7 neuroblastoma + caspase-8, TRAIL sensitization, NB7 Caspase-8, with TRAIL, mean of runs, at 10 µM, stronger effect = higher value
[2] = as above; details: NB7 neuroblastoma + caspase-8, without TRAIL, NB7 Caspase-8, without TRAIL, mean of runs, at 10 µM

Tumor necrosis factor receptor superfamily member 10B (Homo sapiens), sequence (O14763 whole entry, looked up): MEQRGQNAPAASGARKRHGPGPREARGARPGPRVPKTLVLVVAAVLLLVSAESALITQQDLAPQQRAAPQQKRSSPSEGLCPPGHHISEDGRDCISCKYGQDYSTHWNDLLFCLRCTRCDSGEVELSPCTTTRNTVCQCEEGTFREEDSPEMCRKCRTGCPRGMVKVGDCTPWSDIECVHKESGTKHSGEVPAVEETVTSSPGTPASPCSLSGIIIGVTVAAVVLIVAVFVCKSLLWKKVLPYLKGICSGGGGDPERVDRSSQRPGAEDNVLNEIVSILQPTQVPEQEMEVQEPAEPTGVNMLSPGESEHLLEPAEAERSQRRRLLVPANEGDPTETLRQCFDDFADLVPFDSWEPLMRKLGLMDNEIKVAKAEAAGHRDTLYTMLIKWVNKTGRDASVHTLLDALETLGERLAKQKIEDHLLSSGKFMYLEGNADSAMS

SMILES | activity [1] | activity [2]
CCC(C)c1ccc(-c2cc(C(=O)OCC(=O)Nc3cc(C)on3)c3ccccc3n2)cc1 (stereo not drawn) | 85.1% | 85.7%
O=C(CSc1ncnc2nc[nH]c12)c1ccc(Cl)cc1 | 57.6% | 66%
COCCCNc1ccn2nc(-c3ccccc3)cc2n1 | 50.1% | 35.5%
COc1cc2c3nnc(-c4ccc(F)cc4)c-3cn(Cc3ccccc3)c2cc1OC | 40.5% | 57.5%
Clc1nc2ccccc2cc1/C=N/Nc1nc2ccccc2[nH]1 | 86.2% | 81.5%
Cc1cccc(Nc2nc(N)nc(CCl)n2)c1 | 97.7% | 96.8%
Cc1cc(C)c2c(N)c(C(=O)Nc3nccs3)sc2n1 | 89.5% | 87.2%
O=C(Nc1ccc2[nH]ccc2c1)c1ccccc1 | 81.1% | 75.3%
CCCC(=O)OCCNc1cc(Sc2nccn2C)c2nonc2c1[N+](=O)[O-] | 35.8% | 97.2%
CCC(=O)c1ccc(/C=C/c2nc3ccccc3n2C)o1 | 61.2% | 54.8%
Cc1ccc(-c2cnn(-c3ccccc3)c2N)cc1 | 78.6% | 77%
CCCOc1ccc(-c2nnc(-c3ccco3)o2)cc1 | 53.5% | 50.9%
CC(C)(C)c1ccc2c(c1)OC(C(=O)N/N=C\c1ccc[nH]1)CO2 (stereo not drawn) | 26.6% | 43.6%
CC(=O)N1CCc2c(sc(NC(=O)c3ccc([N+](=O)[O-])o3)c2C(N)=O)C1 | 51.4% | 90.9%
CCOc1cc(/C=N/N=C(/N)c2nonc2N)cc(Br)c1OCc1ccc(Cl)cc1 | 30.7% | 37.3%
O=C(CC(Nc1ccc(Cl)cc1)C(=O)O)c1ccccc1 (stereo not drawn) | 60.6% | 73.2%
C(=Cc1c[nH]c2ccccc12)c1ccc2ccccc2n1 | 61.1% | 52.8%
Cc1ccc(C(=O)Nc2ccc3c(c2)OCCO3)c(Cl)c1 | 92.3% | 90.8%
Nc1c(-c2cccs2)cnc2c(-c3ccc(F)cc3)cnn12 | 57.5% | 48.8%
CCOc1cccc2sc(N(CCCN(C)C)C(=O)c3ccc(S(=O)(=O)N4CCc5ccccc5C4)cc3)nc12 | 55.9% | 73.7%
Cc1cc2nc(N3C(=O)CNC3=S)sc2cc1C | 67.8% | 64.7%
COc1ccc2nc(Cl)c(/C=N/Nc3ccccn3)cc2c1 | 64.5% | 59.5%

SMILES | activity [1] | activity [2]
COc1ccc(/C=C2\Oc3ccccc3C2=O)cc1 | 76.7% | 74.3%
CC(C)c1ccc(C(=O)Nc2cccnc2)cc1 | 57.1% | 56.2%
Cc1ccc(C(=O)Nc2ccc3c(c2)OCCO3)c(C)c1 | 91.6% | 91.5%
CN(C)CCCn1cnc2c(c1=N)C(c1ccccc1)c1ccc3ccccc3c1O2 (stereo not drawn) | 88.5% | 93.6%
O=S(=O)(c1ccc2c(c1)C(=NO)c1cc(S(=O)(=O)N3CCCCC3)ccc1-2)N1CCCCC1 | 98.8% | 99.3%
COc1ccc(C(=O)Nc2ccccc2C(=O)N/N=C/c2ccco2)cc1 | 87.6% | 59.1%
Brc1ccc(-c2nnc3sc(CN4CCC5(CC4)OCCO5)cn23)cc1 | 68.3% | 61.4%
COc1ccc(C=Cc2ccc3ccccc3n2)c(OC)c1 | 79.1% | 68.5%
CCCCCCCC(=O)Nc1ccc(C(=O)N/N=C/c2cccc([N+](=O)[O-])c2)cc1 | 69.3% | 75.9%
Cc1cc(C)cc(N2C(N)=NC(N)=NC2c2cccc(Cl)c2)c1 (stereo not drawn) | 57.8% | 74.3%
CN(C)c1ccc(-c2nc3ccccc3c(=O)[nH]2)cc1 | 91.9% | 92.5%
Nc1nc(N)c2nc(-c3ccccc3)c(N)nc2n1 | 74.7% | 80.7%
Cc1nc2ccc(-c3nc4cc(N)ccc4o3)cc2[nH]1 | 59.7% | 57.4%
CC(OC(=O)c1ccc(S(C)(=O)=O)c([N+](=O)[O-])c1)C(=O)NC1C2CC3CC(C2)CC1C3 (stereo not drawn) | 77.8% | 97.9%
Cc1cc(C)c(C#N)c(SCc2nc3ccccc3c(=O)[nH]2)n1 | 82.8% | 82.5%
O=C(CSc1nnc(-c2ccc(O)cc2)o1)Nc1cccc(O)c1 | 50.6% | 55.7%
CCOC(=O)C1=CCN(S(=O)(=O)c2ccccc2Cl)C1c1cccc(F)c1 (stereo not drawn) | -2.9% | 11.8%
COc1cccc(/C=C/C(=O)NNC(=O)c2ccco2)c1OC | 66.7% | 62.8%
O=C(Nc1ccc(-c2cn3ccsc3n2)cc1)C1CC1 | 75.1% | 70.2%
COc1cc(NC(=O)Nc2nc(C(N)Cc3ccc(C(F)(F)F)cc3)cs2)cc(OC)c1OC (stereo not drawn) | 29.9% | 74.6%
Nc1nc(N)c2cc(S(=O)(=O)c3cccc(C(F)(F)F)c3)ccc2n1 | 60.4% | 76.5%
CCc1nnc(NC(=O)c2nc(S(=O)(=O)Cc3ccccc3)ncc2Cl)s1 | 95.4% | 74.3%

Reference: PubChem BioAssay
